Hits are enriched below; roughly 2% of the tested compounds scored in any of these assays.
PKA-R1A activ: activators of PKA-R1A holoenzyme, primary screen, biochemical, fluorescence polarization, Cy5-IP20, bovine R1A, mouse PKAc. PKA-R1A dissociation; scaled: DMSO 0%, 113 µM cGMP 100%. cAMP-dependent protein kinase type I-alpha regulatory subunit (Bos taurus) + …. actives 0.083% (n = 340,000). activation, % at 11.4 µM;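 active means percent activation above the mean of all tested compounds plus 3 SD, cut at about 19% in these data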;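 further: higher means more PKAc released from R1A so a rise in polarization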
PKA-R2B act: activators of PKA-R2B holoenzyme, primary screen, biochemical, fluorescence polarization, Cy5-IP20, human. cAMP-dependent protein kinase catalytic subunit beta (Homo sapiens) + cAMP-dependent …. AID 504700, 2011. activation, % at 11.4 µM. actives 0.079% (n = 340,000). PKA-R2B holoenzyme dissociation; R2B truncated from residue 108, S112A mutant; 0% DMSO only, 100% 113 µM cGMP;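 active means activation above a cutoff set at the mean over all compounds plus 3 SD, cut at about 18% in these data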;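 further: higher means more holoenzyme dissociation and a rise in polarization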
Target sequence (P31323 whole entry, looked up, other chains not shown, the tested form may be a part): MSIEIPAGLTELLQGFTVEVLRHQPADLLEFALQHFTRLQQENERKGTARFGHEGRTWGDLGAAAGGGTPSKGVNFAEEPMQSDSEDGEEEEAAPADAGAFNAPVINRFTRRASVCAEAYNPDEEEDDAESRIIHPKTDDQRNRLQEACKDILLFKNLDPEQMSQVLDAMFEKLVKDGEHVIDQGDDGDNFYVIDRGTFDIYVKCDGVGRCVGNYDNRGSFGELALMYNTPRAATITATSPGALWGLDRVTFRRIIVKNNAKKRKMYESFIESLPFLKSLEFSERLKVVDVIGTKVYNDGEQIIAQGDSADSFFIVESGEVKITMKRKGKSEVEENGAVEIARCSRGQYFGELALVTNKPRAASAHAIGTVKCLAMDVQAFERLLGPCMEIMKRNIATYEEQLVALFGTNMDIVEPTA
bovine MsrA act: bovine MsrA enzyme activators, primary screen, biochemical, absorbance, HTS; activation, % at 10.6 µM; purified bovine MsrA, absorbance read-out; actives 0.3% (n = 360,000); in the data active means activation above about 7.5%;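 further: 0% = vehicle and 100% = reference activator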
MsrA inhibitor: bovine MsrA enzyme inhibitors, primary screen, biochemical, absorbance, HTS; AID 651718, 2012; purified bovine MsrA, absorbance read-out; actives 0.75% (n = 360,000); inhibition, % at 15.5 µM; in the data active means inhibition above about 4.5%;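 further: 0% = vehicle wells with enzyme and 100% = reference inhibitor wells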
Mot1-301 SUMO: yeast Mot1-301 growth rescue at high temperature, primary screen, SUMOylation pathway inhibitor project, S. cerevisiae, ATP luminescence, 38.5C | actives 1% (n = 320,000) | growth rescue, % at 18.8 µM | S. cerevisiae Mot1-301 growth rescue; percent above DMSO median, 100 means doubled;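 active means every valid replicate shows activation above 250% relative to neutral control wells; inactive means the rest, any valid replicate at or below 250%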;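 further: OY570 slx delta 5 strain wells were the positive control but not used for scaling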
Yeast Mot1 SUMO: growth restoration of Mot1-301 yeast on galactose, dose response, SUMO pathway inhibitor project, whole organism, S. cerevisiae, ATP luminescence, cherry-picked samples; 2,300 tested, under 10 active; AID 493004, 2010; growth activity, percent, % at 42 µM; shares compounds with Mot1-301 SUMO; S. cerevisiae Mot1-301 galactose growth, 24 h; -100 = growth of slx-deleted rescue strain;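 active means Signal drops as the depositor expects, and the fitted half-maximal dose is no more than ten times the top valid tested dose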;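 further: more negative values mean stronger growth rescue toward the control strain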
* marks the source's active call; other numbers are inactive results; · = no result shown; + = active, no number; ! = not confirmed by another sample; [ ] = another dose, or the depositor's remark.

SMILES	PKA-R1A activ	PKA-R2B act	bovine MsrA act	MsrA inhibitor	Mot1-301 SUMO	Yeast Mot1 SUMO
C=CCN1C(=O)/C(=C\c2ccc(C)cc2)N=C1SCC(=O)NCCC	-7	-8	-3	2	+	0
Cc1ccc(N(CC(=O)NCCc2ccc(Cl)cc2)S(=O)(=O)c2c(C)noc2C)cc1	-9	-2	-4	1	510*	0
Nc1nc2ccccc2n1/N=C/c1ccc(Br)cc1	-12	-13	-5	1	47	·
COC(=O)c1ccc(COc2c(F)c(F)cc(F)c2F)o1	-7	-1	-2	0	94	·
C[C@H](O)[C@@H]1C(=O)N2CCc3c([nH]c4c(-c5ccccc5)cccc34)[C@@H]2C[C@@H]1N(C)C(=O)c1ccco1	·	·	·	1	·	·
Cc1ccc(-c2nc3c(=O)n(-c4ccccc4)c4c(c(=O)n(C)c(=O)n4C)c3o2)cc1	·	·	-5	1	796*	1
Cc1cc(C(F)(F)F)nc(SCC(=O)Nc2cc(C)on2)n1	-5	-5	-1	2	+	0
COc1ccc2c(c1)OC[C@H]1[C@H]2N2C(=O)c3cc(OC)c(OC)cc3NC(=O)[C@@]2(C)[C@H]1c1ccccc1	-12	-10	5	1	485*	-1
NC(=O)COc1c(-c2ccco2)oc2ccccc2c1=O	5	-12	-8	4.6*	·	·
CSCCC(c1nc2ccccc2[nH]1)n1c(/C=C/c2ccc(Cl)cc2)nc2ccccc21 (stereo unspecified)	·	·	·	0	·	·
COc1cc2c(cc1OC)-c1cc(NC3CCCCCC3)nc(=O)n1CC2	-5	-7	-7	1	-3	·
O=C(CC1(CC2=NS(=O)(=O)c3ccccc3N2)CCCC1)NCCc1ccccc1	-2	-5	1	1	614*	0
CCOC(=O)C1(Cc2cccc(Cl)c2)CCCN(C(=O)CCOC)C1 (stereo unspecified)	0	2	-2	3	389*	0
CCCOC(=O)c1c(NC(=O)/C=C/c2cnn(C)c2C)sc(C(=O)OC)c1C	-4	5	-2	·	+	0
CC(CNC(=O)[C@@H](Cc1ccccc1)NC(=O)[C@H]1O[C@@H](n2ccc(=O)[nH]c2=O)[C@H](O)[C@@H]1O)c1ccccc1 (stereo partly specified)	·	·	·	0	·	·
NS(=O)(=O)c1ccc2c(c1)C(=NO)c1cc(S(N)(=O)=O)ccc1-2	0	-2	2	-1	-4	·
CC(C)(C)OC(=O)N[C@H]1C=C[C@@H](CC(=O)OCC(F)(F)F)C1	·	·	·	0	·	·
Cc1[nH]nc2c1C(c1cccs1)C1=C(CC(C)(C)CC1=O)N2 (stereo unspecified)	-9	-12	-1	1	662*	0
Cc1cc(Oc2cccc3c2S(=O)(=O)N([C@H](C)c2ccccc2)C[C@@H](COCc2ccccc2)O3)cc(C)c1C	·	·	·	0	·	·
COc1cc(/C=N/NC(=O)c2ccc(CN3c4cccc5cccc(c45)S3(=O)=O)cc2)cc(OC)c1O	·	·	-11	4.6*	·	·
CN(C(=O)COc1cc(=O)n(C)c2ccccc12)c1ccc(Cl)cc1	-5	4	-3	1	447*	0
C[C@]12CC[C@H]3C(=CCc4cc(O)ccc43)[C@@H]1CCC2=O	5	4	-3	-1	538*!	0
COC(=O)C1=C(C)N(CC(C)C)C(=S)NC1c1ccc(-c2ccccc2)cc1 (stereo unspecified)	·	·	·	1	·	·
COc1ccc(C(=O)C(=O)N2CCN(S(=O)(=O)c3cccc4c(N(C)C)cccc34)CC2)cc1OC	·	·	·	2	·	·
C=CCOc1ccccc1CN1CCCC(CCC(=O)N(C)CCc2ccccn2)C1 (stereo unspecified)	-6	3	-3	-1	682*	0[21 µM]
CCOC(=O)c1sc2ncn(C(CC)C(=O)OCC)c(=O)c2c1C (stereo unspecified)	-8	-6	-7	-1	592*	0
CCc1c(-c2ccc(Br)cc2)ncn1Cc1cccc(-c2ccccc2)c1	·	·	·	0	·	·

High-throughput results: PubChem, several laboratories
